proKLK7 act: proKLK7 zymogen activators, primary screen, biochemical, fluorescence intensity; purified proKLK7, EDANS-DABCYL substrate fluorescence; 100% is mature enzyme control, 0% vehicle; activation, % at 7 µM; 370,000 tested, 0.9% active;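 active = activation above the mean of all tested compounds plus 3 SD, computed per campaign excluding outliers beyond control limits, cut at about 13% in these data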
MBD2 inh: inhibitors of MBD2 binding to methylated DNA, primary screen, biochemical, TR-FRET, DNA-binding domain, human; inhibition, % at 4.4 µM; Methyl-CpG-binding domain protein 2 (Homo sapiens), Q9UBB5; 370,000 tested, 0.31% active; MBD2 binding to methylated oligonucleotide; in the data active = inhibition above about 13%
Rin1-Abl PPI inh: inhibitors of Rin1-Abl protein binding, primary screen, biochemical, TR-FRET | Tyrosine-protein kinase ABL1 (Homo sapiens) + Ras and Rab interactor 1 (Homo sapiens), … | inhibition, % at 7.35 µM | 360,000 tested, 0.4% active | AID 588664, 2011; in the data active = inhibition above about 5%, passing the limit was not always enough
UHRF1 MBD2 ctr: UHRF1 methylated DNA binding inhibitors, primary screen, counter-screen for MBD2 inhibitor project, biochemical, TR-FRET, human UHRF1, single concentration; E3 ubiquitin-protein ligase UHRF1 (Homo sapiens), Q96T88; UHRF1 binding to methylated oligo; inhibition, % at 4.4 µM; 370,000 tested, 0.75% active; AID 687016, 2013; in the data active = inhibition above about 21%;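 note: UHRF1 SRA domain binding a hemimethylated CpG hairpin DNA probe; 0% = median of test compound wells and 100% = reference inhibitor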
Target sequence (Q96T88 whole entry, looked up, the tested form may be a part): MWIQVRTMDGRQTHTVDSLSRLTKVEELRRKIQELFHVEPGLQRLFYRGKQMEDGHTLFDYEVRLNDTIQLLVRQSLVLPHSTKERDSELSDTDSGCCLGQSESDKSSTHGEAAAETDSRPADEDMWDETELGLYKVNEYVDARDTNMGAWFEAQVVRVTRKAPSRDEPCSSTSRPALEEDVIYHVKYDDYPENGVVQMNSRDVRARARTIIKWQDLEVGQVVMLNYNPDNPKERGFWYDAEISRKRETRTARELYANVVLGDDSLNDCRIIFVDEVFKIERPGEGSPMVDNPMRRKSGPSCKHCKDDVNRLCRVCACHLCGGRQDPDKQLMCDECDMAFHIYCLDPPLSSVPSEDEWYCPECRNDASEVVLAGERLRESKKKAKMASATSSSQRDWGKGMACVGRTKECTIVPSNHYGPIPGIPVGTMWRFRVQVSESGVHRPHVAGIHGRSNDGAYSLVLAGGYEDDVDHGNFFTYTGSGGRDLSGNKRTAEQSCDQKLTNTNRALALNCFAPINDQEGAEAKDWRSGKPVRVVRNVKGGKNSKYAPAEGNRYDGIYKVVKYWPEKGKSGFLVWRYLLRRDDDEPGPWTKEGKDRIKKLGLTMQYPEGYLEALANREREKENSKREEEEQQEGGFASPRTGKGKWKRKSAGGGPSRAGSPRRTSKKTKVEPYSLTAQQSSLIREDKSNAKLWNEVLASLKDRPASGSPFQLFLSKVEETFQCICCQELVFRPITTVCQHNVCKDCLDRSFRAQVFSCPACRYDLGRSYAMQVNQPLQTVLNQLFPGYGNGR
Neddylation inh: inhibitors of cullin neddylation, primary screen, biochemical, TR-FRET, uHTS, NAE and Ubc12; 360,000 tested, 0.58% active; NEDD8-conjugating enzyme Ubc12 (Homo sapiens) + NEDD8-activating enzyme E1 regulatory …; calls only at 25 µM; in the data active = inhibition above about 36%
LEDGF integ inh: blockers of LEDGF/p75-dependent integrase strand transfer – biochemical, TR-FRET, high throughput, primary screen. inhibition, % at 3.7 µM. 370,000 tested, 0.64% active. AID 743269, 2014. TR-FRET IN-LEDGF/p75 DNA integration, Eu/Cy5;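 active = inhibition above the screen-wide mean plus 3 SD, cut at about 13% in these data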;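 note: signal is the Cy5 over europium emission ratio at 671 and 618 nm; 0% = plate median of compound wells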
Neddyl conf: blockade of NEDD8 conjugation to cullin – biochemical, TR-FRET, single concentration, confirmation | shares compounds with Neddylation inh | TR-FRET cullin neddylation biochemical assay | calls only at 25 µM | 1,800 tested, 13% active | AID 652217, 2013; in the data active = inhibition above about 40%;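 note: neddylation substrate is the cullin 1 ring ligase complex with SKP2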
The depositor's hits bear a star; i = inactive; nt = no result given; + = active, no number. In the library only some 3.1% were active in any assay of this set; here they are far more common.

SMILES	proKLK7 act	MBD2 inh	Rin1-Abl PPI inh	UHRF1 MBD2 ctr	Neddylation inh	LEDGF integ inh	Neddyl conf
CCOC(=O)C1CCc2c(ccc3ccccc23)N1CCC#N (stereo not drawn)	0.4	3.7	0.1	-0.9	+	-4.6	nt
Cc1ccn2cc(C(=O)Nc3nnc(C)s3)nc2c1	0.1	5.0	-0.4	-1.4	+	-4.5	i
COC(=O)N/N=C/c1ccc(OC(=O)/C=C/c2ccco2)cc1	0.5	-6.1	-2.3	0.5	+	5.2	i
O=C(NCCc1ccccc1)c1cccnc1	-0.4	3.2	-3.4	10.3	i	-0.1	nt
CCCc1cc(=O)oc2cc(C)cc(OCC(=O)NC3CC3)c12	5.4	0.8	-1.2	-3.7	nt	-0.4	nt
CC(C)CCNCC(O)CON=C1c2ccccc2-c2ccccc21 (stereo not drawn)	0.3	-1.8	-5.2	24.7*	i	-9.8	nt
Oc1ccc(-c2csc(Nc3ncccn3)n2)c(O)c1	1.1	-0.2	2.8	-1.4	i	2.9	nt
O=C(Nc1cc(C(=O)Nc2ccccc2C(=O)O)cc(C(=O)Nc2ccccc2C(=O)O)c1)c1ccccc1	0.2	3.8	-0.1	0.2	+	0.1	i
COc1cccc(/C=N/n2nnnc2N)c1OCc1ccccc1Cl	-3.0	-0.1	0.8	-1.5	+	0.6	nt
O=[N+]([O-])c1cc(Br)c(O)c(/C=N/Nc2nnnn2-c2cccc3ccccc23)c1	-0.4	4.6	-4.8	-1.5	i	3.5	nt
COc1ccc(C2Nc3ccccc3C(=O)N2NC(C)=O)cc1OC (stereo not drawn)	11.1	-1.0	1.3	3.4	nt	-1.4	nt
CCN(CC)C1=N/C(=C\c2ccc(OC)cc2)C(=O)N1c1ccccc1	-0.6	-0.6	1.4	0.0	+	-3.0	i
O=C(Nc1ccc(O)c(-c2nc3ccccc3s2)c1)c1cccs1	-0.1	6.8	-61.6	0.8	i	3.2	nt
CCOc1ccc(CCNC(=O)COC(=O)c2cccc(N(C)C)c2)cc1OCC	0.5	-2.5	-1.6	-0.5	+	0.8	i
CCc1cc2c3c(c(=O)oc2cc1OCC(=O)OC)CCCC3	0.2	-0.1	1.3	2.8	+	-5.2	i
Cn1ccc2c(-c3cncc4ccccc34)cc3c(c21)C1CCC3O1 (stereo not drawn)	0.9	1.0	6.6	-1.0	+	0.2	+
CCc1cc(-c2ccc3c(c2)COc2c4ccccc4nn2-3)on1	-5.2	-4.6	-0.4	0.6	+	0.1	i
C=C(Cl)COc1ccc2c(CC)cc(=O)oc2c1	-1.8	2.7	1.6	13.1	+	1.9	i
Nc1[nH]c(C(=O)c2ccccc2)c(-c2ccc3c(c2)OCO3)c1C(=O)NCCc1c[nH]c2ccccc12	0.8	4.4	nt	-0.9	nt	2.5	nt
O=C(O)C1CCN(C(=O)COc2ccc3c4c(c(=O)oc3c2)CCC4)CC1	-3.3	5.9	-3.4	5.9	+	1.3	i
OC(c1ccccc1)(c1ccccc1)C1CCN(CCCOc2ccc(-c3cccnc3)cc2)CC1	0.2	-1.6	nt	0.5	nt	-1.0	nt
Cc1ccc(NC(=O)COc2ccc3oc4c(c3c2)CCCC4)nc1	0.1	6.1	0.5	25.5*	i	2.5	nt
Cc1ccc(OCc2ccc(C(=O)Nc3ccc(C(N)=O)cc3)o2)c([N+](=O)[O-])c1	-0.8	9.9	0.3	33.7*	i	-0.1	nt
CCN1c2ccccc2-c2nc3ccccc3n2C1c1cccnc1 (stereo not drawn)	10.1	6.0	4.5	0.4	nt	0.6	nt
COc1ccc(-n2c(SCc3cccc4ccccc34)nnc2-c2ccccc2)cc1	0.2	3.2	nt	1.2	nt	-2.0	nt
SMILES	proKLK7 act	MBD2 inh	Rin1-Abl PPI inh	UHRF1 MBD2 ctr	Neddylation inh	LEDGF integ inh	Neddyl conf
O=C(N/N=C/c1c[nH]c2ccccc12)c1cc(Cl)ccc1O	-0.4	4.5	3.0	-1.0	+	-2.9	i
COc1ccccc1CCn1cnc(-c2ccc(F)cc2)c1C(C)C	-0.8	-5.8	nt	-0.8	nt	6.0	nt
COc1cc(/C=C/C(=O)OCC(=O)N2CCN(S(=O)(=O)c3ccc(C)cc3C)CC2)ccc1O	-1.9	4.1	-4.0	2.6	+	-1.0	i
CCOc1ccc(C(=O)N/N=C/c2ccc(-c3ccc(S(=O)(=O)Nc4ncccn4)cc3)o2)cc1	-0.8	-0.6	-0.7	4.9	+	0.9	+
Cc1cn([C@H]2C[C@H](O)[C@@H](/C=C/C(=O)NCCC(C)C)O2)c(=O)[nH]c1=O	-0.3	3.3	0.0	-1.4	i	1.2	nt
CSc1ncccc1C(=O)NC1CCCCCCC1	0.0	1.0	2.8	3.2	i	4.4	nt
COc1ccc(NC(=O)NNC(=O)c2ccc3ccccc3c2O)cc1OC	-0.7	-5.3	-2.1	-0.4	+	-4.5	i
CCOC(=O)/C=c1\s/c(=C\c2ccc(C(=O)OC)cc2)c(=O)n1CC(=O)Nc1ccccc1	0.5	-10.7	0.5	-2.6	+	-2.8	i
CCCCCCCC(=O)N/N=C(\C)c1ccc(O)cc1O	-0.8	2.9	-4.0	3.0	+	-0.4	i
COc1ccccc1-c1cc(C(F)(F)F)c(C#N)c(=O)[nH]1	7.0	-2.2	1.7	-0.5	nt	4.0	nt
Cc1ccc(C(=O)N2CCN(c3ccc(NC(=O)CSc4ccc(Cl)cc4)cc3)CC2)cc1	0.3	3.8	-3.7	3.4	i	-1.8	nt
COc1cc2c(cc1OC)C(C)N(C(=O)C1=NN(c3cccc(C)c3)C(=O)CC1)CC2 (stereo not drawn)	0.0	10.3	-4.0	22.4*	i	0.0	nt
Cc1cc(OCC(=O)N2CCC(C(=O)O)CC2)c2c(C)cc(=O)oc2c1	9.7	-1.2	-0.2	0.6	nt	0.7	nt
Cc1ccc2nc3c(cc(C(=O)NCc4ccco4)c(=N)n3Cc3ccco3)c(=O)n2c1	-2.5	-3.2	-3.2	-14.5	+	5.5	i
